From PubChem BioAssay AID1159580 (chemical genetic matrix, 2015)
In all, about 5,500 compounds went through this assay and about 2,000 (36%) were called active. About 18% were inconclusive and are not listed. Cut-off read from the data, not from the text of the source: active = normalized growth mostly below about 0.91 (no sharp cut-off); inconclusive = no clear call, values can overlap the other calls; inactive = mostly above about 0.92. The list shows a part of the results.

Assay: chemical genetic growth profiling, strain panel (AID 1159580);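 note: tested at 20 µM; growth read once vehicle control cultures reached saturation at 30 °C; 1 = growth at the plate median or of vehicle wells; lower values mean less growth of the strain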
Details: growth OD

Measured: normalized growth

NCC(CC(=O)O)c1ccc(Cl)s1 (stereo unspecified)
inactive: S. cerevisiae deletion strains, locus YAL013W, strain DEP1, hits give low values 0.991 | S. cerevisiae deletion strains, locus YBR021W, strain FUR4, hits give low values 0.96 | S. cerevisiae deletion strains, locus YBR229C, strain ROT2, hits give low values 0.99 | S. cerevisiae deletion strains, locus YCL029C, strain bik1, hits give low values 0.985 | S. cerevisiae deletion strains, locus YDL035C, strain GPR1, hits give low values 0.994 | S. cerevisiae deletion strains, locus YDL074C, strain BRE1, hits give low values 1.02 | S. cerevisiae deletion strains, locus YDL101C, strain DUN1, hits give low values 0.992 | S. cerevisiae deletion strains, locus YDL134C, strain PPH21, hits give low values 0.982 | S. cerevisiae deletion strains, locus YDL185W, strain tfp1, hits give low values 0.978 | S. cerevisiae deletion strains, locus YDL192W, strain arf1, hits give low values 0.987 | S. cerevisiae deletion strains, locus YDR101C, strain arx1, hits give low values 0.998 | S. cerevisiae deletion strains, locus YDR150W, strain NUM1, hits give low values 1 | S. cerevisiae deletion strains, locus YDR162C, strain NBP2, hits give low values 1.03 | S. cerevisiae deletion strains, locus YDR318W, strain mcm21, hits give low values 0.968 | S. cerevisiae deletion strains, locus YDR388W, hits give low values 0.99 | S. cerevisiae deletion strains, locus YDR502C, strain sam2, hits give low values 0.996 | S. cerevisiae deletion strains, locus YEL061C, strain CIN8, hits give low values 0.994 | S. cerevisiae deletion strains, locus YER110C, hits give low values 0.979 | S. cerevisiae deletion strains, locus YER155C, strain BEM2, hits give low values 1 | S. cerevisiae deletion strains, locus YER167W, strain BCK2, hits give low values 0.973 | S. cerevisiae deletion strains, locus YGL078C, strain dbp3, hits give low values 0.995 | S. cerevisiae deletion strains, locus YGL086W, strain mad1, hits give low values 0.958 | S. cerevisiae deletion strains, locus YGL248W, strain PDE1, hits give low values 0.987 | S. cerevisiae deletion strains, locus YGR078C, strain PAC10, hits give low values 0.994 | S. cerevisiae deletion strains, locus YGR135W, strain pre9, hits give low values 0.974 | S. cerevisiae deletion strains, locus YGR229C, strain SMI1, hits give low values 0.958 | S. cerevisiae deletion strains, locus YGR252W, strain gcn5, hits give low values 0.926 | S. cerevisiae deletion strains, locus YHR030C, strain SLT2, hits give low values 0.989 | S. cerevisiae deletion strains, locus YHR079C, strain IRE1 (second series), hits give low values 0.992 | S. cerevisiae deletion strains, locus YHR094C, strain hxt1, hits give low values 0.991 | S. cerevisiae deletion strains, locus YHR129C, strain ARP1, hits give low values 0.99 | S. cerevisiae deletion strains, locus YHR200W, strain rpn10, hits give low values 0.978 | S. cerevisiae deletion strains, locus YIL066C, strain RNR3, hits give low values 0.979 | S. cerevisiae deletion strains, locus YIL073C, strain SPO22, hits give low values 0.959 | S. cerevisiae deletion strains, locus YIL125W, strain kgd1, hits give low values 1.01 | S. cerevisiae deletion strains, locus YIR030C, strain dcg1, hits give low values 0.993 | S. cerevisiae deletion strains, locus YJL095W, strain BCK1, hits give low values 0.991 | S. cerevisiae deletion strains, locus YJL134W, strain LCB3, hits give low values 0.989 | S. cerevisiae deletion strains, locus YJL168C, strain set2, hits give low values 0.996 | S. cerevisiae deletion strains, locus YJL187C, strain SWE1 (second series), hits give low values 0.999 | S. cerevisiae deletion strains, locus YJR043C, strain POL32, hits give low values 0.964 | S. cerevisiae deletion strains, locus YJR075W, strain HOC1, hits give low values 1.06 | S. cerevisiae deletion strains, locus YKL009W, strain mrt4, hits give low values 1 | S. cerevisiae deletion strains, locus YKL068W, hits give low values 0.989 | S. cerevisiae deletion strains, locus YKL085W, strain MDH1 (second series), hits give low values 1.02 | S. cerevisiae deletion strains, locus YKL085W, strain MDH1, hits give low values 1.02 | S. cerevisiae deletion strains, locus YKL190W, strain CNB1, hits give low values 0.997 | S. cerevisiae deletion strains, locus YKR001C, strain vps1, hits give low values 0.947 | S. cerevisiae deletion strains, locus YLR039C, strain RIC1, hits give low values 1.01 | S. cerevisiae deletion strains, locus YLR058C, strain SHM2, hits give low values 0.985 | S. cerevisiae deletion strains, locus YLR102C, strain apc9, hits give low values 0.998 | S. cerevisiae deletion strains, locus YLR262C, strain YPT6, hits give low values 1.03 | S. cerevisiae deletion strains, locus YLR268W, strain sec22, hits give low values 0.988 | S. cerevisiae deletion strains, locus YLR330W, strain CHS5, hits give low values 0.993 | S. cerevisiae deletion strains, locus YLR342W, strain FKS1 (second series), hits give low values 0.978 | S. cerevisiae deletion strains, locus YLR371W, strain rom2, hits give low values 0.986 | S. cerevisiae deletion strains, locus YLR418C, strain cdc73, hits give low values 0.914 | S. cerevisiae deletion strains, locus YML016C, strain PPZ1, hits give low values 0.984 | S. cerevisiae deletion strains, locus YML032C, strain rad52, hits give low values 0.963 | S. cerevisiae deletion strains, locus YML124C, strain tub3, hits give low values 0.979 | S. cerevisiae deletion strains, locus YMR078C, strain ctf18, hits give low values 0.989 | S. cerevisiae deletion strains, locus YMR223W, strain ubp8, hits give low values 0.958 | S. cerevisiae deletion strains, locus YMR263W, strain SAP30, hits give low values 1.01 | S. cerevisiae deletion strains, locus YMR307W, strain GAS1, hits give low values 0.959 | S. cerevisiae deletion strains, locus YNL067W, strain RPL9B, hits give low values 1.02 | S. cerevisiae deletion strains, locus YNL128W, strain TEP1, hits give low values 1.02 | S. cerevisiae deletion strains, locus YNL153C, strain GIM3, hits give low values 1.02 | S. cerevisiae deletion strains, locus YNL233W, strain BNI4, hits give low values 0.989 | S. cerevisiae deletion strains, locus YNL250W, strain rad50, hits give low values 0.995 | S. cerevisiae deletion strains, locus YNL271C, strain bni1, hits give low values 0.988 | S. cerevisiae deletion strains, locus YNL298W, strain CLA4, hits give low values 0.988 | S. cerevisiae deletion strains, locus YNL307C, strain MCK1, hits give low values 0.954 | S. cerevisiae deletion strains, locus YNL322C, strain KRE1, hits give low values 0.999 | S. cerevisiae deletion strains, locus YNR052C, strain pop2, hits give low values 0.981 | S. cerevisiae deletion strains, locus YOL006C, strain TOP1, hits give low values 0.973 | S. cerevisiae deletion strains, locus YOL012C, strain htz1 1.87 | S. cerevisiae deletion strains, locus YOL147C, strain pex11, hits give low values 0.998 | S. cerevisiae deletion strains, locus YOR061W, strain CKA2, hits give low values 0.997 | S. cerevisiae deletion strains, locus YOR069W, strain VPS5, hits give low values 0.983 | S. cerevisiae deletion strains, locus YOR136W, strain idh2, hits give low values 0.981 | S. cerevisiae deletion strains, locus YOR144C, strain elg1, hits give low values 0.987 | S. cerevisiae deletion strains, locus YOR184W, strain ser1, hits give low values 0.94 | S. cerevisiae deletion strains, locus YOR316C, strain cot1, hits give low values 0.992 | S. cerevisiae deletion strains, locus YPL055C, strain LGE1, hits give low values 1.05 | S. cerevisiae deletion strains, locus YPL241C, strain CIN2, hits give low values 0.993 | S. cerevisiae deletion strains, locus YPR119W, strain clb2, hits give low values 0.994 | S. cerevisiae deletion strains, locus YPR141C, strain kar3, hits give low values 0.982 | S. cerevisiae deletion strains, locus YPR163C, strain tif3, hits give low values 0.991 | S. cerevisiae deletion strains, locus YPR167C, strain met16, hits give low values 0.99 | S. cerevisiae deletion strains, strain wtn01, hits give low values 0.988 | S. cerevisiae strains, strain wild type, hits give low values 0.979
